ER stress surv: protection against thapsigargin ER stress killing – CSM14.1 cells, ATP luminescence, primary screen | CSM14.1 thapsigargin ER stress survival | relative survival (cellular ATP), % at 15 µg/mL (by protocol) | 0.33% of 48,000 active | AID 1010, 2008;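 active = survival measured by cellular ATP above 50% at 15 µg/ml in the first screen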;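 also: cell death triggered by about 15 µM thapsigargin; ATP read 24 h after thapsigargin was added; plate controls were thapsigargin with DMSO for no effect and DMSO without thapsigargin for full effect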
Starred values were filed as active, the others as inactive. The full list was thinned out, with hits kept by preference.

SMILES	ER stress surv
COc1ccc(N(Cc2ccc(C(=O)NC3CCCC3)cc2)S(=O)(=O)c2ccccc2)cc1	2
CCOc1ccc(Br)cc1/C=N\NC(=O)c1cc(C)[nH]n1	3
FC(F)(F)c1ccc2nnc(-c3cc(Br)ccc3OCc3ccccc3)n2c1	2
CCOc1cccc(C2Nc3ccccc3NC3=C2C(=O)CC(c2ccc(OC)cc2)C3)c1 (configuration not stated)	106*
COc1ccc(CN2CCN(C(=O)c3ccccc3)CC2)c(OC)c1OC	1
COc1ccccc1CNC(=O)c1ccc(F)cc1	100*
O=C(Nc1cccc(-c2nc3ccccc3[nH]2)c1)c1cccs1	3
CCOS(=O)(=O)/C=C/c1ccccc1	0
O=C(Nc1nc(-c2ccc3ccccc3c2)cs1)c1ccncc1	5
O=C(Nc1ccc(S(=O)(=O)Nc2nccs2)cc1)c1cc(-c2cccs2)nc2ccccc12	9
COc1ccc(C2CC(=O)C3=C(C2)Nc2ccccc2NC3c2c(Cl)cccc2Cl)cc1 (configuration not stated)	2
CCOc1ccc(C2Nc3ccccc3NC3=C2C(=O)CC(c2ccc(OC)cc2)C3)cc1 (configuration not stated)	1
CCc1cc2c(N3CCCCC3)ncnc2s1	-1
O=C(Nc1ccc(-c2nc3ccccc3o2)c(O)c1)c1cccnc1	2
COc1ccccc1CC(=O)Nc1cc(C)ccn1	7
CCn1c2ccccc2c2cc(CN3CCN(C(=O)c4ccncc4)CC3)ccc21	17
CCOc1cc(C2Nc3ccccc3NC3=C2C(=O)CC(c2ccc(OC)cc2)C3)cc(Br)c1O (configuration not stated)	64*
CCOc1ccccc1NC(=O)c1c(NC(=O)c2ccccc2F)sc2c1CCCCC2	12
COC(=O)c1c(NC(=O)/C=C/c2ccco2)sc2c1CCC(C)C2 (configuration not stated)	7
O=C(CN1CCOCC1)C12CC3CCC(CC(C3)C1)C2	10
CCOc1ccccc1CN(CCc1ccc2c(c1)OCO2)Cc1cc(OC)ccc1OC	3
O=C(Nc1ccc(Cl)c(-c2nc3ccccc3o2)c1)c1cccc(F)c1	6
Cc1ccc2c(c1)NC(c1ccc(F)cc1)C1=C(CC(c3ccccc3)CC1=O)N2 (configuration not stated)	1
Cc1ccc(NC(=O)CSc2ccccn2)cc1	0
COc1cc2c(cc1NCc1ccc3c(c1)OCO3)oc1ccccc12	-6
SMILES	ER stress surv
COc1ccc(C(=O)N2CCN(Cc3cccc(Oc4ccccc4)c3)CC2)cc1OC	53*
O=C1CC(N2CCN(C(c3ccccc3)c3ccccc3)CC2)C(=O)N1c1ccc(F)cc1 (configuration not stated)	12
COc1ccc(NC(=O)c2c(C)c(-c3ccc(C)cc3)nc3ccccc23)c(OC)c1	68*
Cc1cccc(CN2CCN(C(=O)c3ccc([N+](=O)[O-])cc3)CC2)c1	4
O=C(NCCN1CCOCC1)c1nn2c(C(F)(F)F)cc(-c3ccc(Br)cc3)nc2c1Cl	-4
CCOc1cc(C2Nc3ccccc3NC3=C2C(=O)CC(c2ccccc2)C3)cc(Br)c1O (configuration not stated)	35
CC1CCN(c2cc(N3CCN(C(=O)c4cccc(F)c4F)CC3)c([N+](=O)[O-])cc2F)CC1	-6
O=C(NC(=S)Nc1ccc2ccccc2c1)c1ccccc1Cl	0
COc1ccc(C(C)=O)cc1N1C(=O)C2C3C=CC(C3=C(c3ccccc3)c3ccccc3)C2C1=O (configuration not stated)	77*
COc1ccc(N2C(=O)CC(N3CCN(C(c4ccccc4)c4ccc(Cl)cc4)CC3)C2=O)cc1 (configuration not stated)	110*
CCOc1ccccc1NC(=O)c1c(NC(=O)c2ccc(C)cc2)sc2c1CCCC2	6
COc1cc(OC)cc(C(=O)N2CCN(Cc3ccccc3C(F)(F)F)CC2)c1	73*
Cc1ccc2ncnc(NCc3cccnc3)c2c1	5
O=C1CC(c2ccccc2)CC2=C1C(c1ccc(F)c(Br)c1)Nc1ccccc1N2 (configuration not stated)	6
Cc1ccc(C(C)NC(=O)Cc2ccccc2)cc1 (configuration not stated)	4
COc1ccc(C2CC(=O)C3=C(C2)Nc2ccccc2NC3c2ccccc2C)cc1 (configuration not stated)	99*
CN(C)CCCCCCNC(=O)/C=N\O	7
CC(=O)Nc1ccc(NS(=O)(=O)c2ccc(C)cc2C)cc1	2
